Screening data deposited in PubChem by National Center for Advancing Translational Sciences (NCATS).
Cycloheximide cs: affects cycloheximide protein synthesis inhibition readout, counter-screen; AID 2314; max response, %; 12% of 300,000 active; cell reporter, cycloheximide protein synthesis inhibition counterscreen; in the data active = max response mostly above about 13%, no sharp cut-off; inactive = mostly below about 14%; note: read at 38.3 µM for the half of the compounds with a filed dose; 0% is about no effect
Shiga toxin inh: inhibitors of Shiga toxin in Vero cells; Vero cells, Shiga toxin protein synthesis inhibition reporter; 9.2% of 290,000 active; AID 2315; inhibition, % at 38.7 µM; in the data active = inhibition mostly above about 28%, no sharp cut-off; inactive = mostly below about 43%; note: 0% is about no effect
Pf growth 48h: P. falciparum growth inhibition at 48 hours (one generation); 5.9% of 310,000 active; P. falciparum luciferase growth in erythrocytes, 48 h; Potency, µM (top dose mostly 28.7 µM), without a hit: at the top dose activity change, negative = inhibition, actives largely listed as inhibitors; note: potency is the fitted concentration of half-maximal effect; % is set by controls: 0 for no effect and ±100 for the full control effect
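Firefly luciferase activity from engineered P. falciparum reports growth; inhibitors lower the luminescent signal. Cultures contained 2% hematocrit erythrocytes at 0.1% final parasitemia.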
Pf growth 96h: P. falciparum growth inhibition at 96 hour, primary screen for plastid delayed-death inhibitors | P. falciparum luciferase reporter growth, 96 h | 6.9% of 320,000 active | Potency, µM (titrated, usually from 28.7 µM), without a hit: at the top dose activity change, negative = inhibition, actives largely listed as inhibitors; note: potency is the fitted concentration of half-maximal effect; % is set by controls: 0 for no effect and ±100 for the full control effect
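Erythrocytes infected with luciferase-expressing P. falciparum were dispensed at 2% hematocrit and 0.05% parasitemia (final), then incubated with compounds 96 hours at 37 C in 5% CO2. Luminescence after detection reagent addition reported growth.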
HCMV inh: blocks human cytomegalovirus replication; HFF cells, HCMV-luciferase reporter, 72 h; hits give low values; activity change, negative = inhibition, % at 57.5 µM; 4.5% of 410,000 active; in the data active = activity change below about -60%; inconclusive = no clear call, values can overlap the other calls; inactive = above about -39%; note: % is set by controls: 0 for no effect and ±100 for the full control effect
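Cell-based, HFFs, 1000 cells/well, 16 h 37C; cpds in DMSO + HCMV-luc, MOI 1 PFU/cell; 72 h 37C; OneGlo luminescence after 5 min RT; norm. to buffer vs Salinomycin 10uM.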
* hit, by the source's call; [ ] = remark or other dose. Shown are actives, neighbours in structure and some others; about 20% of the full set was active somewhere. Unless noted, calls come from the whole dose curve; as a rule, active = well fitted inhibition curve with a large enough effect; inconclusive = small, poorly fitted or top-dose-only effect, or another doubt; inactive = no such curve, though single readings can be large or run the other way.

Results for COc1ccc(-c2noc(N3CCC(C(=O)NCCCN4CCCCC4)CC3)n2)cc1 ?
Cycloheximide cs: 3; Shiga toxin inh: 20*; Pf growth 48h: inconclusive; Pf growth 96h: 2%; HCMV inh: -9

What do the screens show for `CC(C)(CNC(=O)c1cc([N+](=O)[O-])ccc1N1CCC(Cc2ccccc2)CC1)N1CCOCC1`?
Pf growth 48h: 9.3µM*; Pf growth 96h: inconclusive; HCMV inh: -63*

What do the screens show for `COCc1cc(Sc2ccc(Cl)cc2Cl)nc(-c2ccccc2)n1`?
Cycloheximide cs: -1; Shiga toxin inh: 8; Pf growth 48h: 12µM*; Pf growth 96h: inconclusive; HCMV inh: -13

Results for CS(=O)(=O)c1ccc(Nc2nc(C(N)CCc3ccccc3)cs2)cc1 (centres undefined) ?
HCMV inh: -7

Results for FC(F)(F)c1cc(N2CCN(Cc3ccccc3)CC2)c2ccccc2n1 ?
Cycloheximide cs: 2; Shiga toxin inh: 9; Pf growth 48h: inconclusive; Pf growth 96h: 9.3µM*; HCMV inh: 0

Results for CCCCc1c(-c2ccccc2Br)ncn1CCc1ccccc1OC ?
HCMV inh: -93*

How did COCCCNC(=O)CSC1=Nc2ccccc2C2=NC(CC(=O)NCc3ccccc3)C(=O)N12 (centres undefined) do in these assays?
Cycloheximide cs: 1; Shiga toxin inh: 3; Pf growth 48h: inconclusive; Pf growth 96h: 38%; HCMV inh: 53

How did CCS(=O)(=O)Nc1ccc2[nH]c(=O)[nH]c2c1 do in these assays?
Cycloheximide cs: 0; Shiga toxin inh: -3; Pf growth 48h: 13%; Pf growth 96h: 27%; HCMV inh: 25

How did CC(C)c1cccc(C(C)C)c1NC(=O)COC(=O)C1=COCCO1 do in these assays?
Cycloheximide cs: -1; Shiga toxin inh: 17; Pf growth 48h: 3%; Pf growth 96h: -9%; HCMV inh: -37

How did CCOC(=O)CCSc1nc(C)c2ccccc2n1 do in these assays?
Cycloheximide cs: 18*; Shiga toxin inh: 57*; Pf growth 48h: 56%; Pf growth 96h: 12%; HCMV inh: 33

How did CC12CCC(C/C1=N\OC(=O)c1c(F)cccc1F)C2(C)C (centres undefined) do in these assays?
Cycloheximide cs: 15; Shiga toxin inh: 16; Pf growth 48h: -2%; Pf growth 96h: inconclusive; HCMV inh: -14

How did Cc1cc(Cl)ccc1OCC(=O)NNC(=O)c1ccco1 do in these assays?
Cycloheximide cs: 35*; Shiga toxin inh: 35*; Pf growth 48h: 21%; Pf growth 96h: 11%; HCMV inh: 46

How did CCN(CC)C(=O)c1cccc2nc3ccccc3nc12 do in these assays?
Cycloheximide cs: -2; Shiga toxin inh: 4; Pf growth 48h: 5%; Pf growth 96h: 14%; HCMV inh: -16

How did CC1CCN(c2nc3ccc(C(=O)N4CCN(Cc5ccccc5)CC4)cc3s2)CC1 do in these assays?
Cycloheximide cs: 52*; Shiga toxin inh: 85*; Pf growth 96h: -17%; HCMV inh: inconclusive

Results for Nc1nccc(-c2ccc(-n3cnc4ccccc43)cc2)n1 ?
Cycloheximide cs: 13; Shiga toxin inh: 25; Pf growth 48h: -2%; Pf growth 96h: 9%; HCMV inh: -70*

What do the screens show for `Cc1c(Cl)cccc1NC(=O)CCS(=O)(=O)c1cccc2nsnc12`?
HCMV inh: -12

What do the screens show for `O=C(NCCCl)Nc1ccccc1OCCOc1ccccc1NC(=O)NCCCl`?
Cycloheximide cs: -4; Shiga toxin inh: -9; Pf growth 48h: 2.1µM*; Pf growth 96h: 2.1µM*; HCMV inh: 18

Results for O=C(COc1ccccc1[N+](=O)[O-])Nc1ccc(N2CCN(C(=O)c3cccs3)CC2)cc1 ?
Cycloheximide cs: -2; Shiga toxin inh: 15; Pf growth 48h: 10µM*; Pf growth 96h: -29%; HCMV inh: -33

How did Cc1nn(C(C)C(=O)N2CCc3ccccc32)c(C)c1[N+](=O)[O-] (centres undefined) do in these assays?
Cycloheximide cs: -3; Shiga toxin inh: -22; Pf growth 48h: inconclusive; Pf growth 96h: 5.2µM*; HCMV inh: -1

How did Cc1cc2nnc(SCC(=O)Nc3ccc(F)c(Cl)c3)n2c2ccccc12 do in these assays?
HCMV inh: 0

How did CCN(CC)S(=O)(=O)c1ccc2c(c1)N(CC(=O)Nc1cccc(C(C)=O)c1)C(=O)CO2 do in these assays?
HCMV inh: 53

Results for CS(=O)(=O)N1CCC(C(=O)Nc2cccc([N+](=O)[O-])c2)CC1 ?
Cycloheximide cs: 5; Shiga toxin inh: 9; Pf growth 48h: 32%[5.75 µM]; Pf growth 96h: inconclusive; HCMV inh: 14

What do the screens show for `Cc1cc2[nH]c(=O)c(=O)[nH]c2cc1S(=O)(=O)NCc1ccc(Cl)cc1`?
Cycloheximide cs: -1; Shiga toxin inh: -2; Pf growth 48h: -5%; Pf growth 96h: 13µM*

Results for O=C1C(Nc2ccccc2)=C/C(=N/S(=O)(=O)c2cccs2)c2ccccc21 ?
Cycloheximide cs: 11; Shiga toxin inh: 16; Pf growth 48h: 0.52µM*; Pf growth 96h: 0.52µM*

Results for Cc1ccc(NC(=O)c2sc3nc[nH]c(=O)c3c2C)cc1Cl ?
HCMV inh: 82

What do the screens show for `CCCCN1C=C(C(=O)OC)C(c2ccccc2C(F)(F)F)C(C(=O)OC)=C1`?
Cycloheximide cs: -2; Shiga toxin inh: -23; Pf growth 96h: 0.52µM*; HCMV inh: -11

Results for CCOc1cc2sc(N3CCC(C(=O)Nc4ccccc4C(=O)OC)CC3)nc2cc1Br ?
HCMV inh: 20

How did Fc1cccc(/C=N/Nc2nc3ccccc3[nH]2)c1 do in these assays?
Cycloheximide cs: 40*; Shiga toxin inh: 84*; Pf growth 48h: 0%; Pf growth 96h: inconclusive; HCMV inh: 23

Results for CN(C)c1ccc(C(=O)OCC(=O)NCCNC(=O)COC(=O)c2ccc(N(C)C)cc2)cc1 ?
Cycloheximide cs: 30*; Shiga toxin inh: 71*; Pf growth 48h: 132%; Pf growth 96h: 112%; HCMV inh: 27

What do the screens show for `CCOC(=O)[C@H]1[C@H]2COc3ccc(Br)cc3[C@@H]2N2C(=O)CN(Cc3ccc(C)cc3)C(=O)[C@@]12C`?
Pf growth 48h: 15µM*; Pf growth 96h: inconclusive; HCMV inh: -14

What do the screens show for `N#C/C(=C(/O)COc1ccccc1)c1nc2ccccc2s1`?
Cycloheximide cs: -3; Shiga toxin inh: -18; Pf growth 48h: -1%; Pf growth 96h: 59%; HCMV inh: -25

What do the screens show for `O=C(Nc1cccc(F)c1)[C@@H](c1ccccc1)N1Cc2ccccc2C1=O`?
HCMV inh: -5

Results for CCN(Cc1ccccc1)S(=O)(=O)c1ccc(C(=O)N(CCCN(C)C)c2nc3cc4c(cc3s2)OCCO4)cc1 ?
Pf growth 48h: inconclusive; Pf growth 96h: inconclusive; HCMV inh: -34

Results for Cc1cccc(Nc2n[nH]c(=S)s2)c1C ?
Cycloheximide cs: -3; Shiga toxin inh: -10; Pf growth 48h: 13%; Pf growth 96h: -24%; HCMV inh: -21

What do the screens show for `Cc1cc(=O)oc2cc(NC(=O)CC(N)C(=O)O)ccc12` (centres undefined)?
Cycloheximide cs: -4; Shiga toxin inh: -4
